Screening results: PubChem, National Center for Advancing Translational Sciences (NCATS)
Sampled rows, rich in hits. Any-hit rate of the full collection: about 3.2%.
TSHR ag: activates the human thyroid stimulating hormone receptor; HEK293-CNG-TSHR cells (CNG channel as cAMP sensor), membrane potential dye, cAMP; Potency, µM (series often up to 57.1 µM), for inactives: top-dose activation, actives largely listed as activators; actives 0.48% (n = 73,000); AID 926; active means well fitted activation curve with a large enough effect in the main read-out, with a control signal flat, not every such curve was filed as active; inconclusive means small, poorly fitted or top-dose-only effect, or a change in a side signal; inactive means no such curve, though single readings can be large or run the other way; % of control where 0% means no effect;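 further: the control signal comes from parental cells without the receptor; potency means the concentration at half of the fitted maximal effect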
Target sequence (P16473 whole entry, looked up): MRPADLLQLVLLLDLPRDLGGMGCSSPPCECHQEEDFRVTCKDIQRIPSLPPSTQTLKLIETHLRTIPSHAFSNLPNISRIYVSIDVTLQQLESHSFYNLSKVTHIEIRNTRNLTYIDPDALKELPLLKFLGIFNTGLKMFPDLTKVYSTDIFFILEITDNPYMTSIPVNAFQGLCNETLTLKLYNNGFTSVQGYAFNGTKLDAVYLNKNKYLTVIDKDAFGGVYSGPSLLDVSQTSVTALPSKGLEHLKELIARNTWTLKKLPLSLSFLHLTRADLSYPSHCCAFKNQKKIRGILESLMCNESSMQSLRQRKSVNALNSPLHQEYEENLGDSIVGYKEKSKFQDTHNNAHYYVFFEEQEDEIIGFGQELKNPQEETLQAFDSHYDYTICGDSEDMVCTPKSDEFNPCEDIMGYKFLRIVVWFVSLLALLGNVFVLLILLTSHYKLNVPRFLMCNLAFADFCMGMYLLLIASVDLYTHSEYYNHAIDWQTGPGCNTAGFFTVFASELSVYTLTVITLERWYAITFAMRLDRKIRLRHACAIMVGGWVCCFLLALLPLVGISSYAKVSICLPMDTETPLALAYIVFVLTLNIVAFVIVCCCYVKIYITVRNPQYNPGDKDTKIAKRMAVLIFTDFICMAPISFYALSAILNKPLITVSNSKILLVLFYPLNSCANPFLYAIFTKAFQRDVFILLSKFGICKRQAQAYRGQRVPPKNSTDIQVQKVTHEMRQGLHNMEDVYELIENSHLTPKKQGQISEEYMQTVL
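cAMP rise detected as CNG-channel membrane depolarization by fluorescent dye (emission 590 nm), 30 min after compound, following 60 min dye loading containing 100 uM RO 20-1724 at room temperature. Cells: TSHR/CNG HEK 293, with parental CNG HEK 293 as control.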
DNA Pol III inh: inhibitors of bacterial DNA polymerase III holoenzyme; reconstituted DNA polymerase III holoenzyme replication, biochemical; actives 0.25% (n = 71,000); Potency, µM (doses to about 57.1 µM), for the others: at the highest dose activity change, negative = inhibition; further: potency means the concentration at half of the fitted maximal effect; on the % scale 0 is the no-effect control and ±100 the full control effect
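Reconstituted *E. coli* holoenzyme (0.35 nM Pol III, 1 nM beta, 154 nM SSB, 2 nM primase) was preincubated with compound for 15 min at RT. Synthesis on 1.4 nM ssM13Gori ran 35 min, then was stopped with PicoGreen/EDTA and read as dsDNA fluorescence.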
BRCT PPI red: disrupts BRCA1 BRCT binding to phosphoprotein, red fluorophore readout | AID 892 | P38398 | actives 0.03% (n = 75,000) | BRCT-phosphopeptide binding, red fluorescence polarization | Potency, µM (top dose mostly 76.9 µM), for the others: at the top dose activity change, negative = inhibition, hits mostly inhibitors; further: on the % scale 0 is the no-effect control and ±100 the full control effect
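Rhodamine-labelled pBACH1 10-mer (100 nM) bound to BRCT domain (100 nM) at pH 7.3; compounds incubated 12 min room temperature, polarization read. Free peptide defines full inhibition; unlabelled decapeptide titrated as control.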
HEK293 cAMP ctrl: parental HEK293 cAMP activation (counter-screen); actives 2.5% (n = 73,000); Potency, µM (top dose mostly 57.1 µM), without a hit: top-dose activation, actives largely listed as activators; parental HEK293 CNG cAMP sensor, membrane potential fluorescence; further: potency means the concentration at half of the fitted maximal effect; % of control where 0% means no effect; nearly all actives have a fitted effect of over 55% in size
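Parental HEK 293 cells stably expressing a cAMP-gated CNG channel were loaded with membrane potential dye containing 100 uM RO 20-1724 for 60 min. Compound added for 30 min; depolarization read as fluorescence intensity at 590 nm.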
YjeE inh: inhibitors of E. coli YjeE (TsaE); actives 0.05% (n = 71,000); AID 605; purified YjeE enzyme, qHTS inhibition assay; Potency, µM
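Purified YjeE (10 uM) with BODIPY Texas Red-labeled ADP probe (2 uM); compounds pin-transferred, 15 min at room temperature. Binding inhibition read as decreased fluorescence polarization; ADP titration as control.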
BRCT inh green: BRCA1 BRCT-phosphoprotein interaction inhibition. Potency, µM (doses to about 76.9 µM), inactives show top-dose activity change, negative = inhibition, usual class: inhibitors. P38398. BRCA1 BRCT-phosphopeptide binding, green fluorescence polarization. actives 0.05% (n = 75,000);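 further: potency means the concentration at half of the fitted maximal effect; plate controls were peptide without protein for full effect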
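Fluorescence polarization: His-tagged BRCT (~35 kDa BRCA1 C-terminus, 250 nM) bound to 100 nM fluorescein-labeled phosphorylated 10-aa BACH1 peptide, pH 7.3 phosphate buffer with DTT and Tween 20. Compounds incubated 12 min at room temperature; inhibition read as lowered polarization.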
Active calls of the source: *; ! = a repeat was not active; [ ] = another dose, or the depositor's remark. Unless noted, the call rests on the fitted dose curve; in most records, active means well fitted curve in the direction sought with a large enough effect; inconclusive means small, poorly fitted or top-dose-only effect, or another doubt; inactive means no such curve, though single readings can be large; an effect the other way counts as inactive or inconclusive.

What do the screens show for `COc1ccc(C2c3c(-c4cc(Cl)c(C)cc4O)n[nH]c3C(=O)N2Cc2cccnc2)cc1OC` (configuration not stated)?
TSHR ag: 7.94µM*; DNA Pol III inh: 5.5%; BRCT PPI red: 0.0%; HEK293 cAMP ctrl: 9.5%; YjeE inh: inactive; BRCT inh green: 2.8%

Results for O=C(Nc1ccccc1N1CCCCC1)c1cccs1 ?
TSHR ag: inconclusive; DNA Pol III inh: 3.4%; BRCT PPI red: 0.4%; HEK293 cAMP ctrl: 25.1µM*; YjeE inh: inactive; BRCT inh green: 3.0%

How did COC(=O)c1ccc(CSc2nc3ccccc3c(=O)n2Cc2ccco2)o1 do in these assays?
TSHR ag: inconclusive; DNA Pol III inh: 8.8%; BRCT PPI red: 0.2%; HEK293 cAMP ctrl: 7.94µM*; YjeE inh: inactive; BRCT inh green: -1.5%

What do the screens show for `Cc1cnn(-c2ccc3nnc(-c4ccc(Br)cc4)n3n2)c1`?
TSHR ag: inconclusive; DNA Pol III inh: -8.3%; BRCT PPI red: -0.5%; HEK293 cAMP ctrl: 10µM*; YjeE inh: inactive; BRCT inh green: -0.1%

How did COc1ccc2c(c1)c(CC(=O)N1CCOCC1)c(C)n2C(=O)c1ccc(Cl)cc1 do in these assays?
TSHR ag: inconclusive; DNA Pol III inh: -2.0%; BRCT PPI red: -1.5%; HEK293 cAMP ctrl: 39.8µM*!; YjeE inh: inactive; BRCT inh green: 3.1%

How did CC(C)(c1cc(Br)c(OCC(Br)CBr)c(Br)c1)c1cc(Br)c(OCC(Br)CBr)c(Br)c1 (configuration not stated) do in these assays?
TSHR ag: 0.5%; DNA Pol III inh: -5.2%; BRCT PPI red: -0.3%; HEK293 cAMP ctrl: 7.4%; YjeE inh: inactive; BRCT inh green: -1.0%

What do the screens show for `COc1ccc(C(=O)c2coc3ccc(O)c(CN(C)C)c23)cc1`?
TSHR ag: inconclusive; DNA Pol III inh: -7.3%; BRCT PPI red: 0.4%; HEK293 cAMP ctrl: 31.6µM*; YjeE inh: inactive; BRCT inh green: 7.7%

Results for C[C@@H](C(=O)O)c1ccc(C[C@@H]2CCCC2=O)cc1 ?
TSHR ag: 9.0%; DNA Pol III inh: -0.8%; BRCT PPI red: -1.1%; HEK293 cAMP ctrl: 27.4%; YjeE inh: inactive; BRCT inh green: -1.2%

Results for COC(=O)c1ccccc1NC(=O)c1ccccc1OC ?
TSHR ag: inconclusive; DNA Pol III inh: -2.7%; BRCT PPI red: -3.5%; HEK293 cAMP ctrl: 15.8µM*; YjeE inh: inactive; BRCT inh green: 1.3%

What do the screens show for `O=C(O)c1ccc(NS(=O)(=O)c2cccc3ccccc23)cc1`?
TSHR ag: inconclusive; BRCT PPI red: 2.1%; HEK293 cAMP ctrl: inconclusive; BRCT inh green: -1.0%

How did COC(=O)C/C=C\[C@@H](C)[C@@H](/C=N\O[C@@H](C)c1cn([C@H]2COC[C@H]2O)nn1)NS(=O)(=O)c1ccc(C)cc1 do in these assays?
TSHR ag: -1.6%[11.4 µM]; BRCT PPI red: -1.0%[15.4 µM]; HEK293 cAMP ctrl: -2.6%[11.4 µM]; BRCT inh green: -1.0%[15.4 µM]

Results for CC(C)CNC(=O)CN(C1CCCCC1)S(C)(=O)=O ?
TSHR ag: inconclusive; DNA Pol III inh: -5.4%; BRCT PPI red: 0.5%; HEK293 cAMP ctrl: inconclusive; YjeE inh: inactive; BRCT inh green: -1.4%

What do the screens show for `[C-]#[N+]/C(C#N)=C\c1cc(C(C)(C)C)c(O)c(C(C)(C)C)c1`?
TSHR ag: inconclusive; BRCT PPI red: -2.1%; HEK293 cAMP ctrl: 2.51µM*; BRCT inh green: 8.4%

Results for c1ccc2sc(N3CCN(Cc4nnnn4CC4CCCO4)CC3)nc2c1 (configuration not stated) ?
TSHR ag: inconclusive; DNA Pol III inh: -4.9%; BRCT PPI red: -1.8%; HEK293 cAMP ctrl: 25.1µM*; YjeE inh: inactive; BRCT inh green: -2.1%

Results for CC(=O)NC(CCS(C)(=O)=O)C(=O)Nc1cccc(C)c1 (configuration not stated) ?
TSHR ag: inconclusive; DNA Pol III inh: -8.0%; BRCT PPI red: 2.1%; HEK293 cAMP ctrl: 3.16µM*; YjeE inh: inactive; BRCT inh green: 0.1%

How did CCn1c(C(=O)N2CCC(C(=O)NCCCSC3CCCCC3)CC2)cc2sccc21 do in these assays?
TSHR ag: inconclusive; DNA Pol III inh: 5.6%; BRCT PPI red: 3.1%; HEK293 cAMP ctrl: 15.8µM*; YjeE inh: inactive; BRCT inh green: -0.9%

What do the screens show for `Cc1ccc(C)c(OCCCC(=O)Nc2ccc(N3CCOCC3)cc2)c1`?
TSHR ag: 5.2%; DNA Pol III inh: -2.0%; BRCT PPI red: 0.8%; HEK293 cAMP ctrl: 13.8%; YjeE inh: inactive; BRCT inh green: -1.5%

Results for CCOc1ccc(C(C)=O)cc1CSc1nnc(-c2cccs2)n1CC1CCCO1 (configuration not stated) ?
TSHR ag: inconclusive; DNA Pol III inh: -5.2%; BRCT PPI red: 0.5%; HEK293 cAMP ctrl: 10µM*; YjeE inh: inactive; BRCT inh green: 1.4%

Results for COC(=O)c1ccc(CSc2nnc(NCc3ccccc3)s2)o1 ?
TSHR ag: 6.1%; DNA Pol III inh: -0.6%; BRCT PPI red: -0.2%; HEK293 cAMP ctrl: 17.1%; YjeE inh: inactive; BRCT inh green: 1.0%

What do the screens show for `O=C(CSc1nnc(CNc2ccc(F)cc2)n1Cc1ccccc1)NCc1ccco1`?
TSHR ag: 9.6%; DNA Pol III inh: -2.7%; BRCT PPI red: -1.9%; HEK293 cAMP ctrl: 15.7%; YjeE inh: inactive; BRCT inh green: -3.1%

What do the screens show for `COCCn1nnnc1C(c1cccs1)N1CCN(c2nc3ccccc3s2)CC1` (configuration not stated)?
TSHR ag: 13.1%; DNA Pol III inh: 0.2%; BRCT PPI red: -0.4%; HEK293 cAMP ctrl: 20.0%; YjeE inh: inactive; BRCT inh green: -3.1%

Results for CN1CCN(c2ncc3nc(CCc4ccccc4)c(=O)n(Cc4ccc(F)cc4)c3n2)CC1 ?
TSHR ag: inconclusive; DNA Pol III inh: 4.0%; BRCT PPI red: -1.0%; HEK293 cAMP ctrl: inconclusive; YjeE inh: inactive; BRCT inh green: 2.6%

How did CCOC(=O)Cc1csc(NC(=O)COc2ccc(N(C)S(=O)(=O)c3cccs3)cc2)n1 do in these assays?
TSHR ag: inconclusive; DNA Pol III inh: -3.6%; BRCT PPI red: 1.2%; HEK293 cAMP ctrl: 12.6µM*; YjeE inh: inactive; BRCT inh green: 3.4%

What do the screens show for `Cc1nnc(SCC(=O)c2c(N)n(C)c(=O)n(C)c2=O)[nH]c1=O`?
TSHR ag: 2.2%; DNA Pol III inh: -4.2%; BRCT PPI red: 0.4%; HEK293 cAMP ctrl: 13.0%; YjeE inh: inactive; BRCT inh green: -2.2%

Results for Cn1c(C(=O)N(Cc2ccccc2)Cc2cccs2)cc2sccc21 ?
TSHR ag: inconclusive; DNA Pol III inh: 0.4%; BRCT PPI red: 0.3%; HEK293 cAMP ctrl: 15.8µM*; YjeE inh: inactive; BRCT inh green: 0.4%
